Inconclusive results are not listed. Calls of active or inactive are those of the source. Unless noted, calls follow the shape of the dose curve; as a rule, active = well fitted curve in either direction with a large enough effect (not every such curve was filed as active); inconclusive = small, poorly fitted or top-dose-only effect, or another doubt; inactive = flat fitted curve, though single readings scatter.
system: not listed separately; assay: Cell Viability - SK-N-SH (AID 435; calls by dose curve;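 also: potency is read from the fitted curve at half-maximal effect; compound exposure lasted 40 h at 37 °C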); conditions: SK-N-SH neuroblastoma cell viability qHTS
How it was run: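 Human neuroblastoma line, 40 h exposure at 37 °C, ATP quantified via luciferase luminescence; DMSO and 100 uM tamoxifen define 0 and 100% inhibition for AC50 fitting.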

SMILES | Potency
Cc1cccc([N+](=O)[O-])c1C(=O)O | > 92 µM (inactive)
Cc1cc(C)cc(N)c1 | > 92 µM (inactive)
C1COC1 | > 92 µM (inactive)
O=C(O)c1ccccc1C(=O)O | > 92 µM (inactive)
Cc1c(N)cccc1N | > 92 µM (inactive)
CC(=O)c1cc(C)oc1C | > 92 µM (inactive)
CC(C)=CCl | > 92 µM (inactive)
Fc1ccccc1 | > 92 µM (inactive)
O=[N+]([O-])c1ccc(Cl)cc1Cl | > 92 µM (inactive)
O=[N+]([O-])c1cc(C(F)(F)F)ccc1Cl | > 92 µM (inactive)
CCc1ccccc1 | > 92 µM (inactive)
CCN(CC)c1cccc(O)c1 | > 92 µM (inactive)
CC(C)N=C=NC(C)C | > 92 µM (inactive)
CCOC(=O)C(C)C(C)=O (configuration not stated) | > 92 µM (inactive)

target: Mitogen-activated protein kinase 10 (Mus musculus) (UniProt Q61831); assay: JNK3 AlphaScreen Assay (AID 530); conditions: JNK3 lysate, c-Jun phosphorylation; series mostly up to 57.1 µM; activity change, negative = inhibition: at the top concentration;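 also: kinase came from lysate of stimulated human HepG2 cells; signal reports phosphorylation of biotinylated GST-cJun 1-79 at Ser73 with 10 µM ATP; % is scaled to controls: 0 for no effect and ±100 for the full control effect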
How it was run: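 Phosphorylation of biotinylated GST-cJun(1-79) at Ser73 is measured by AlphaScreen proximity luminescence. Enzyme is JNK3 in HepG2 lysates activated with interleukin-1beta and tumor necrosis factor alpha; ATP is 10 uM final.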

SMILES | activity change, negative = inhibition
C=C(C)OC(C)=O | 10.7% (inactive)
NC(=O)NC(N)=O | -7.06% (inactive)
CC(=O)Nc1ccccc1C | 11.9% (inactive)
CCc1ccccc1O | -14.1% (inactive)
Cc1cccc(C)c1 | 6.52% (inactive)
O=C(O)c1ccccc1[N+](=O)[O-] | -7.14% (inactive)
C=CCCCCCCC=C | 20% (inactive)
Cc1ccc2c(c1[N+](=O)[O-])C(=O)c1ccccc1C2=O | -2.79% (inactive)
CC(C)(C)OC=O | 12.3% (inactive)
CC(C)(c1cc(Br)c(OCC(Br)CBr)c(Br)c1)c1cc(Br)c(OCC(Br)CBr)c(Br)c1 (configuration not stated) | 6.52% (inactive)
CCCCCCCCCCCCC1CO1 (configuration not stated) | -3.09% (inactive)
CCCOCC(C)O (configuration not stated) | 5.17% (inactive)
Cc1c(N)cccc1[N+](=O)[O-] | -17.6% (inactive)
Nc1ccccc1[N+](=O)[O-] | -3.42% (inactive)
O=C(O)c1c(Cl)cccc1Cl | 2.45% (inactive)
Nc1nc(-c2ccccc2)cs1 | -12.5% (inactive)
CCC(C)=O | 16.9% (inactive)
Nc1c(Cl)cc(Cl)cc1Cl | 10.2% (inactive)
CCOc1ccccc1N | 21.5% (inactive)
O=Cc1ccc(CO)o1 | 9.35% (inactive)

SMILES | activity change, negative = inhibition
C=C(C)C(=O)OCC(C)O (configuration not stated) | -12.7% (inactive)
Nc1ccc(Cl)cc1[N+](=O)[O-] | -15.3% (inactive)
CCCCC=O | 0.0947% (inactive)
COC(=O)c1ccccc1 | 10.1% (inactive)
CC(=C/C=C/C(C)=C/C=C/C=C(C)/C=C/C=C(C)/C=C/C(=O)O)/C=C/C(=O)O | 13.2% (inactive)
Cc1cccc([N+](=O)[O-])c1C(=O)O | 0.763% (inactive)
Cc1cc(C)cc(N)c1 | -5.42% (inactive)
C1COC1 | 15.4% (inactive)
O=C(O)c1ccccc1C(=O)O | -11.1% (inactive)
Cc1c(N)cccc1N | 14.4% (inactive)
CC(=O)c1cc(C)oc1C | 1.58% (inactive)
CC(C)=CCl | 12% (inactive)
Fc1ccccc1 | 17.5% (inactive)
O=[N+]([O-])c1ccc(Cl)cc1Cl | 27% (inactive)
O=[N+]([O-])c1cc(C(F)(F)F)ccc1Cl | -10.5% (inactive)
CCc1ccccc1 | -1.37% (inactive)
CCN(CC)c1cccc(O)c1 | -19.8% (inactive)
CC(C)N=C=NC(C)C | 12.6% (inactive)
CCOC(=O)C(C)C(C)=O (configuration not stated) | 17.3% (inactive)

system: not listed separately; assay: Cell Viability - N2a (AID 540; active = well fitted cell-killing curve with a large enough effect;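 also: cells exposed to compound for 40 h at 37 °C; plate controls were DMSO alone for no effect and tamoxifen control for full effect; nearly all actives have a fitted effect of over 45% in size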); conditions: N2a mouse neuroblastoma cell viability; activity change, negative = cytotoxicity: at 92.2 µM (top of the series)
How it was run: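 Cytotoxicity was scored as loss of cellular ATP in N2a cells, a mouse neuroblastoma line. Compounds are applied in a qHTS concentration series for 40 hr at 37 °C.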

SMILES | activity change, negative = cytotoxicity
C=C(C)OC(C)=O | -6.88% (inactive)
NC(=O)NC(N)=O | -8.97% (inactive)
CC(=O)Nc1ccccc1C | 2.99% (inactive)
CCc1ccccc1O | 2.33% (inactive)
Cc1cccc(C)c1 | 2.48% (inactive)
O=C(O)c1ccccc1[N+](=O)[O-] | 4.07% (inactive)
C=CCCCCCCC=C | -4.21% (inactive)
Cc1ccc2c(c1[N+](=O)[O-])C(=O)c1ccccc1C2=O | 3.24% (inactive)
CC(C)(C)OC=O | -8.52% (inactive)
CC(C)(c1cc(Br)c(OCC(Br)CBr)c(Br)c1)c1cc(Br)c(OCC(Br)CBr)c(Br)c1 (configuration not stated) | 5.75% (inactive)
CCCCCCCCCCCCC1CO1 (configuration not stated) | 6.57% (inactive)
CCCOCC(C)O (configuration not stated) | -5.54% (inactive)
Cc1c(N)cccc1[N+](=O)[O-] | 3.87% (inactive)
Nc1ccccc1[N+](=O)[O-] | -9.35% (inactive)
O=C(O)c1c(Cl)cccc1Cl | -6.78% (inactive)
Nc1nc(-c2ccccc2)cs1 | -4.72% (inactive)
CCC(C)=O | -16.1% (inactive)
Nc1c(Cl)cc(Cl)cc1Cl | -11.7% (inactive)
CCOc1ccccc1N | 1.87% (inactive)
O=Cc1ccc(CO)o1 | 1.46% (inactive)

SMILES | activity change, negative = cytotoxicity
C=C(C)C(=O)OCC(C)O (configuration not stated) | 6.96% (inactive)
Nc1ccc(Cl)cc1[N+](=O)[O-] | -24.6% (inactive)
CCCCC=O | 4.71% (inactive)
COC(=O)c1ccccc1 | -10.2% (inactive)
CC(=C/C=C/C(C)=C/C=C/C=C(C)/C=C/C=C(C)/C=C/C(=O)O)/C=C/C(=O)O | -0.984% (inactive)
Cc1cccc([N+](=O)[O-])c1C(=O)O | 11.2% (inactive)
Cc1cc(C)cc(N)c1 | 0.732% (inactive)
C1COC1 | -2.69% (inactive)
O=C(O)c1ccccc1C(=O)O | 1.25% (inactive)
Cc1c(N)cccc1N | -3.84% (inactive)
CC(=O)c1cc(C)oc1C | -1.61% (inactive)
CC(C)=CCl | 1.02% (inactive)
Fc1ccccc1 | 2.48% (inactive)
O=[N+]([O-])c1ccc(Cl)cc1Cl | 10.8% (inactive)
O=[N+]([O-])c1cc(C(F)(F)F)ccc1Cl | 4.62% (inactive)
CCc1ccccc1 | -7.66% (inactive)
CCN(CC)c1cccc(O)c1 | 0.0315% (inactive)
CC(C)N=C=NC(C)C | -6.55% (inactive)
CCOC(=O)C(C)C(C)=O (configuration not stated) | 0.646% (inactive)

From PubChem BioAssay (NCATS)
